Each structure is given as a SMILES string. About 83,000 compounds went through this panel and 20% of them were active in at least one assay; those are over-represented in the sample as a whole.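 Negative percent growth values reflect cell death: -40 means 40% of the cells present at the start died, and -100 means all died.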 A number with no mark means an inactive call. Calls of active or inactive are those of the source. The calls were made as follows: active = growth percent below 10; inactive = the rest.

24 compounds from PubChem BioAssay (NCI) can be followed below.

The test system of this assay is LOX IMVI melanoma. As to the kind of experiment: NCI-60 one-dose screen, 48 h (100 = growth as untreated, 0 = no growth, -100 = all killed). The following applies: 10 µM.
Regarding `COc1ccccc1C(=O)NNC(=O)CSc1nc2c(c(=O)[nH]1)CCCC2`, the growth was 96.9%.
The result for `NC1=NC(c2ccccc2Cl)N=C(Nc2nn[nH]n2)N1` (centres undefined) reads 94.2%.
With `COc1ccc2nc(Cl)c(-c3cc(-c4ccccc4)nc(=O)[nH]3)cc2c1` the figure was -46.4% (active).
With `O=c1[nH]n(C(=S)N/N=C/c2ccc(F)cc2)c(=O)c2ccccc12` the figure was -24.9% (active); with `O=C(CS(=O)(=O)c1oc(-c2ccc(Cl)cc2)nc1S(=O)(=O)c1ccccc1)N1CCCC1`, -100% (active); with `O=C1Nc2cc(Cl)ccc2/C1=C/c1cccc(OCc2ccc(Br)cc2F)c1`, -45.9% (active).
On to `Cc1nc2c(cnn2-c2ccccc2)c(=O)n1-c1ccc(NC(=O)c2ccc(F)cc2)cc1`, for which the growth is 61.8%.
The result for `S=c1nc(-c2ccccc2)cc(-c2cc3ccccc3nc2Cl)[nH]1` reads 44.9%; that for `Cc1ccc(C(=O)Nc2ccc(-n3c(C)nc4c(cnn4-c4ccccc4)c3=O)cc2)cc1`, 67.2%; that for `Cc1cc(C)nc(NS(=O)(=O)c2ccc(N/C(N)=N/c3nccc(-c4cccs4)n3)cc2)n1`, 77.8%.
The result for `COc1ccc(CN2[C@H](C(=O)NCc3ccc(C(=O)NO)cc3)Cc3c([nH]c4ccccc34)[C@H]2C2CC2)cc1` reads 35.1%; that for `O=C1Nc2ccc(Cl)cc2/C1=C/c1cccc(OCc2ccccc2)c1`, 1.77% (active); that for `O=C(Cn1cc(CSc2nnc3oc4ccccc4n23)nn1)Nc1ccc(Br)cc1`, 54.9%.
On to `CCN1CCN(c2ccc(NC(=O)Nc3ccc(-c4cc(C(=O)NC)c5ncccc5n4)cc3)cc2C(F)(F)F)CC1`, for which the growth was -100% (active).
With `COc1ccc(-c2nc(S(=O)(=O)c3ccc(C)cc3)c(S(=O)(=O)CC(=O)N(C)Cc3ccccc3)o2)cc1` the figure was -91.1% (active); with `COC[C@@H](CC(C)C)N=C1NC(=O)/C(=C/c2ccc3ncsc3c2)N1`, 0.514% (active); with `CC(C)Sc1nc(NC2CC2)c(C#N)c(-c2ccccc2)n1`, 80.2%.
The result for `CCOC(=O)N/C(=C1/OCCN1C)[P+](c1ccccc1)(c1ccccc1)c1ccccc1` reads 57.5%.
Turning to `CS(=O)(=O)Nc1ccc(-c2ccc3c(c2)ncn3-c2ccc(NC(=O)Nc3ccc(Cl)c(C(F)(F)F)c3)cc2)cc1`, the growth was -97% (active).
The result for `CN1CCc2c(sc3ncnc(N/N=C/c4cn(-c5ccccc5)nc4-c4ccc(Cl)cc4)c23)C1` reads -65.7% (active); that for `CC1(c2ccccc2)NC(=O)N(CC(=O)Nc2ccc(C(=O)/C=C/c3ccc(Br)cc3)cc2)C1=O` (centres undefined), -49.1% (active); that for `O=C(CN1CCN(c2ncnc3c2cnn3-c2ccccc2)CC1)Nc1nncs1`, -87.4% (active).
With `COc1ccc(C=CC(=O)c2ccc(-n3c(C)nc4c(cnn4-c4ccccc4)c3=O)cc2)cc1` the figure was 43.9%.
The result for `O=C(c1ccc(-n2c(=O)[nH]c3ccccc3c2=O)cc1)N1CCOCC1` reads 104%.
